From PubChem BioAssay (NCATS) come the findings set out here.

Inconclusive results are not listed. Values without a mark were called inactive. Active and inactive are the calls of the source. Unless noted, calls follow the shape of the full dose curve.

Assay [1] is described as follows: qHTS for Inhibitors of the Functional Ribonucleoprotein Complex (vRNP) of Lassa (LASV) Arenavirus: LASV Primary Screen - GLuc reporter signal (AID 1347082; calls by dose curve; tested in HEK293 reporter line; also: nearly all actives have a fitted effect of over 60% in size; as to activity change, negative = inhibition: series mostly up to about 57 µM). Background: In qHTS, concentration-response curves come from the screen itself.
Assay [2] in a line: qHTS for Inhibitors of the Functional Ribonucleoprotein Complex (vRNP) of Lassa (LASV) Arenavirus: Viability assay - alamar blue signal for LASV Primary Screen (AID 1347083; calls by dose curve; tested in HEK293 reporter line; also: nearly all actives have a fitted effect of over 80% in size; as to activity change, negative = reduced viability: series mostly up to about 57 µM).
Assay [3] is described as follows: qHTS for Inhibitors of the Functional Ribonucleoprotein Complex (vRNP) of Lymphocytic Choriomeningitis Arenaviruses (LCMV): Viability assay - alamar blue signal for LCMV Primary Screen (AID 1347085; calls by dose curve; tested in HEK293 reporter line; also: nearly all actives have a fitted effect of over 80% in size; as to activity change, negative = lower viability: series mostly up to about 57 µM).
For assay [4], the target named is Nucleoprotein (Lymphocytic choriomeningitis virus (strain Armstrong)) (UniProt P09992). Description: qHTS for Inhibitors of the Functional Ribonucleoprotein Complex (vRNP) of Lymphocytic Choriomeningitis Arenaviruses (LCMV): LCMV Primary Screen - GLuc reporter signal (AID 1347086). Also: nearly all actives have a fitted effect of over 70% in size. As to activity change, negative = inhibition: series mostly up to about 57 µM.
% is scaled to controls: 0 for no effect and ±100 for the full control effect; potency is read from the fitted curve at half-maximal effect.

Chain of Nucleoprotein (Lymphocytic choriomeningitis virus (strain Armstrong)) (P09992 whole entry, looked up): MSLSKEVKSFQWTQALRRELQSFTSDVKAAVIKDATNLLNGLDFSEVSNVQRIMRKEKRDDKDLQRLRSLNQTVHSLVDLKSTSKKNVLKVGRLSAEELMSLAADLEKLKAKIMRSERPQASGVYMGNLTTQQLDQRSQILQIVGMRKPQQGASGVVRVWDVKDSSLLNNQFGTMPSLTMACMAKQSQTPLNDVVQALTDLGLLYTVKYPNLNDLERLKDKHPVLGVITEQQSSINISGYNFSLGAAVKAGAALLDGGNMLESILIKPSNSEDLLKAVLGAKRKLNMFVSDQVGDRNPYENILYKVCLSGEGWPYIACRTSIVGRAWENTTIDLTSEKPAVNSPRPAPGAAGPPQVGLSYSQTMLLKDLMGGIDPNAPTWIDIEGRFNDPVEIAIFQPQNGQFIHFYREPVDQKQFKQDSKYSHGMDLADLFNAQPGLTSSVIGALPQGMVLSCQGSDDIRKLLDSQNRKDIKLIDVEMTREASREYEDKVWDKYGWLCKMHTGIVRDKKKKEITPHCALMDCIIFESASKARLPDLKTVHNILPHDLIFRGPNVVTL

Turning to `O=C(OCC#CCSc1nnc(-c2cccc3ccccc23)o1)c1cc2ccccc2s1`, the Potency entry in assay [1], in assay [2], in assay [3] and in assay [4] was “inactive” in each case.
Turning to `CC(O)C1C(=O)N2C(C(=O)O)=C(SC3CNC(C(=O)N(C)C)C3)C(C)C12` (stereo not given), the Potency entry in assay [1], in assay [2], in assay [3] and in assay [4] was “inactive” throughout.
`COc1cc2oc(=O)ccc2c(OC)c1CC(O)C(C)(C)O` (stereo not given): the Potency result in assay [1], in assay [2], in assay [3] and in assay [4] was “inactive” each time.
In the case of `CCCCC(C)/C=C(C)/C=C(\C)C(=O)NC1=CC(O)(/C=C/C=C/C=C/C(=O)NC2=C(O)CCC2=O)C2OC2C1=O` (stereo not given), the Potency entry in assay [1], in assay [2], in assay [3] and in assay [4] was “inactive” throughout.
In the case of `CCCCC/C=C\C/C=C\C/C=C\CCCCCCC(=O)O[C@H](COCCCCCCCCCCCCCCCC)COP(=O)([O-])OCC[N+](C)(C)C`, the activity change, negative = inhibition in assay [1] was -13.6% [at 5.82 µM]; in assay [4], 9.5% [at 5.82 µM]. Also, the activity change, negative = reduced viability in assay [2] was 4.54% [at 5.82 µM]. Moreover, the activity change, negative = lower viability in assay [3] is 13.1% [at 5.82 µM].
On to `NCCC(=O)O`, for which the Potency entry in assay [1], in assay [2], in assay [3] and in assay [4] was “inactive” in each case.
Turning to `COc1cc(/C=C/c2ccc(O)cc2)cc(OC)c1`, the Potency result in assay [1], in assay [2], in assay [3] and in assay [4] was “inactive” each time.
On to `C=CCc1c(OC)ccc2ccc(=O)oc12`, for which the Potency entry in assay [1], in assay [2], in assay [3] and in assay [4] was “inactive” throughout.
For the molecule `CCCCCCCCC1CCC(=O)O1` (stereo not given), the Potency result in assay [1], in assay [2], in assay [3] and in assay [4] was “inactive” in each case.
On to `CC(C)=CCOc1c2ccoc2c(OCC=C(C)C)c2oc(=O)ccc12`, for which the Potency entry in assay [1], in assay [2], in assay [3] and in assay [4] was “inactive” each time.
On to `CC1C2CC(CC2C2CCCC(O)C2)C1(C)C` (stereo not given), for which the Potency result in assay [1], in assay [2], in assay [3] and in assay [4] was “inactive” each time.
On to `CC(C)=CC(=O)O`, for which the Potency entry in assay [1], in assay [2], in assay [3] and in assay [4] was “inactive” in each case.
On to `C[C@H]1[C@H](C)CC[C@]2(C(=O)O)CC[C@]3(C)C(=CC[C@@H]4[C@@]5(C)C[C@@H](O)[C@H](O)C(C)(C)[C@@H]5CC[C@]43C)[C@H]12`, for which the Potency entry in assay [1], in assay [2], in assay [3] and in assay [4] was “inactive” throughout.
`CC1CCC(C(C)[C@H]2CCC3C4CC(=O)C5C[C@@H](O)CC[C@]5(C)C4CC[C@@]32C)=NC1` (stereo not given in full): the Potency entry in assay [1], in assay [2], in assay [3] and in assay [4] was “inactive” throughout.
Regarding `CCN(CC)CCNC(=O)c1c(C)[nH]c(C=C2C(=O)Nc3ccc(F)cc32)c1C`, the Potency in assay [1] is 44.4 µM (active); in assay [2] it was 7.89 µM (active); in assay [3], 49.8 µM (active); in assay [4], 44.4 µM (active).
Take `O=C(/C=C/c1ccccc1)OC/C=C/c1ccccc1`: the Potency result in assay [1], in assay [2], in assay [3] and in assay [4] was “inactive” each time.
Take `C/C=C/c1ccc2oc(-c3ccc(O)cc3)c(C)c2c1`: the Potency entry in assay [1], in assay [2], in assay [3] and in assay [4] was “inactive” throughout.
`CC1(C)CCC[C@@]2(C)CC=C(C(=O)O)[C@@H]3C[C@]312`: the Potency result in assay [1], in assay [2], in assay [3] and in assay [4] was “inactive” throughout.
In the case of `C=CC(=O)Nc1cccc(Nc2nc(NC3CCC(N(C)C)CC3)nc3c2ncn3C(C)C)c1` (stereo not given), the Potency in assay [1] is 2.17 µM (active); in assay [2] it was 0.968 µM (active); in assay [3] it was 0.544 µM (active); in assay [4] it was 0.863 µM (active).
Turning to `NC(=O)Nc1ccc(Cl)c(Cl)c1`, the Potency result in assay [1], in assay [2], in assay [3] and in assay [4] was “inactive” each time.
For the molecule `C=C1C(=O)O[C@H]2C[C@]3(C)C([C@@H](OC(=O)/C(C)=C/C)[C@H]12)[C@](C)(O)CC[C@H]3O` (stereo not given in full), the Potency result in assay [1], in assay [2], in assay [3] and in assay [4] was “inactive” in each case.
`OC1O[C@H](c2ccc3c(c2)OCO3)[C@H]2CO[C@H](c3ccc4c(c3)OCO4)[C@@H]12` (stereo not given in full): the Potency entry in assay [1], in assay [2], in assay [3] and in assay [4] was “inactive” throughout.
Consider `NC1=NCCCC1`, for which the Potency result in assay [1], in assay [2], in assay [3] and in assay [4] was “inactive” throughout.
Take `Nc1ncnc2c1nc(Sc1ccc(Cl)cc1)n2[C@H]1OC2COP(=O)(O)O[C@@H]2C1O` (stereo not given in full): the Potency entry in assay [1], in assay [2], in assay [3] and in assay [4] was “inactive” each time.
`CCCCCc1ccco1`: the Potency result in assay [1], in assay [2], in assay [3] and in assay [4] was “inactive” each time.
On to `CCCCCCCCCO`, for which the Potency entry in assay [1], in assay [2], in assay [3] and in assay [4] was “inactive” each time.
In the case of `CC1NC(C(=O)O)Cc2c1[nH]c1ccccc21` (stereo not given), the Potency result in assay [1], in assay [2], in assay [3] and in assay [4] was “inactive” each time.
Consider `Cc1c(O)c2ccccc2oc1=O`, for which the Potency entry in assay [1], in assay [2], in assay [3] and in assay [4] was “inactive” in each case.
On to `COc1ccc2cc1Oc1ccc(cc1)CC1c3cc(c(OC)cc3CCN1C)Oc1c(OC)c(OC)c(OC)c3c1C(C2)N(C)CC3` (stereo not given), for which the Potency entry in assay [1], in assay [2], in assay [3] and in assay [4] was “inactive” in each case.
For `C[C@@H]1CC[C@@]23COC(=O)C2=CCC[C@@H]3[C@@]1(C)CC/C(=C/CO)CO`, the Potency entry in assay [1], in assay [2], in assay [3] and in assay [4] was “inactive” in each case.
